Source: the supplement of paper PMC7411054
Counter-ions that a name gives are not always drawn.

How the values were obtained:
Experiment in all cases: phenotypically active (imaging signature differs from DMSO and reproducible) at any of 0.3-9 uM (binary (1 = active, 0 = inactive)); higher = active
Details in all cases: treatment time: 24 h
A549-ACTB-RAB5A = tested on: A549-ACTB-RAB5A
Summary of the method: (§1)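 After 24 h at 0.3, 1, 3 or 9 µM, with four wells per treatment, fifteen gene-edited A549, HepG2 and WPMY1 reporter lines carrying BFP, GFP and RFP/FusionRed were imaged live. Each well's live-cell features were expressed relative to solvent control wells. Deviation required ≥3 of 4 wells past the 95th percentile of control Euclidean distances, and reproducibility a median replicate Pearson correlation over the 95th percentile of non-replicates. Phenotypic activity rested on both.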

A549-CANX-COX4 = tested on: A549-CANX-COX4
Summary of the method: as §1

A549-GM130-SQSTM1 = tested on: A549-GM130-SQSTM1
Summary of the method: as §1

A549-TP53BP1-CLTA = tested on: A549-TP53BP1-CLTA
Summary of the method: as §1

A549-TUBA1B-RELA = tested on: A549-TUBA1B-RELA
Summary of the method: as §1

HepG2-ACTB-RAB5A = tested on: HepG2-ACTB-RAB5A
Summary of the method: as §1

HepG2-CANX-COX4 = tested on: HepG2-CANX-COX4
Summary of the method: as §1

HepG2-GM130-SQSTM1 = tested on: HepG2-GM130-SQSTM1
Summary of the method: as §1

HepG2-TP53BP1-CLTA = tested on: HepG2-TP53BP1-CLTA
Summary of the method: as §1

HepG2-TUBA1B-RELA = tested on: HepG2-TUBA1B-RELA
Summary of the method: as §1

WPMY1-ACTB-RAB5A = tested on: WPMY1-ACTB-RAB5A
Summary of the method: as §1

WPMY1-CANX-COX4 = tested on: WPMY1-CANX-COX4
Summary of the method: as §1

WPMY1-GM130-SQSTM1 = tested on: WPMY1-GM130-SQSTM1
Summary of the method: as §1

WPMY1-TP53BP1-CLTA = tested on: WPMY1-TP53BP1-CLTA
Summary of the method: as §1

WPMY1-TUBA1B-RELA = tested on: WPMY1-TUBA1B-RELA
Summary of the method: as §1

Measured: phenotypically active

CN1C(=O)CC[C@H]1c1cccnc1 [(-)-Cotinine]
inactive: A549-ACTB-RAB5A 0 | A549-CANX-COX4 0 | A549-GM130-SQSTM1 0 | A549-TP53BP1-CLTA 0 | A549-TUBA1B-RELA 0 | HepG2-ACTB-RAB5A 0 | HepG2-CANX-COX4 0 | HepG2-GM130-SQSTM1 0 | HepG2-TP53BP1-CLTA 0 | HepG2-TUBA1B-RELA 0 | WPMY1-ACTB-RAB5A 0 | WPMY1-CANX-COX4 0 | WPMY1-GM130-SQSTM1 0 | WPMY1-TP53BP1-CLTA 0 | WPMY1-TUBA1B-RELA 0

CCOC(=O)[C@H](CCc1ccccc1)N[C@@H](C)C(=O)N1CCC[C@H]1C(=O)O [enalapril]
inactive: A549-ACTB-RAB5A 0 | A549-CANX-COX4 0 | A549-GM130-SQSTM1 0 | A549-TP53BP1-CLTA 0 | A549-TUBA1B-RELA 0 | HepG2-ACTB-RAB5A 0 | HepG2-CANX-COX4 0 | HepG2-GM130-SQSTM1 0 | HepG2-TP53BP1-CLTA 0 | HepG2-TUBA1B-RELA 0 | WPMY1-ACTB-RAB5A 0 | WPMY1-CANX-COX4 0 | WPMY1-GM130-SQSTM1 0 | WPMY1-TP53BP1-CLTA 0 | WPMY1-TUBA1B-RELA 0

OC(CCN1CCCCC1)(c1ccccc1)C1CC2C=CC1C2 (stereo not given) [biperiden]
inactive: A549-ACTB-RAB5A 0 | A549-CANX-COX4 0 | A549-GM130-SQSTM1 0 | A549-TP53BP1-CLTA 0 | A549-TUBA1B-RELA 0 | HepG2-ACTB-RAB5A 0 | HepG2-CANX-COX4 0 | HepG2-GM130-SQSTM1 0 | HepG2-TP53BP1-CLTA 0 | HepG2-TUBA1B-RELA 0 | WPMY1-ACTB-RAB5A 0 | WPMY1-CANX-COX4 0 | WPMY1-GM130-SQSTM1 0 | WPMY1-TP53BP1-CLTA 0 | WPMY1-TUBA1B-RELA 0

CNNCc1ccc(C(=O)NC(C)C)cc1 [procarbazine]
inactive: A549-ACTB-RAB5A 0 | A549-CANX-COX4 0 | A549-GM130-SQSTM1 0 | A549-TP53BP1-CLTA 0 | A549-TUBA1B-RELA 0 | HepG2-ACTB-RAB5A 0 | HepG2-CANX-COX4 0 | HepG2-GM130-SQSTM1 0 | HepG2-TP53BP1-CLTA 0 | HepG2-TUBA1B-RELA 0 | WPMY1-ACTB-RAB5A 0 | WPMY1-CANX-COX4 0 | WPMY1-GM130-SQSTM1 0 | WPMY1-TP53BP1-CLTA 0 | WPMY1-TUBA1B-RELA 0

COc1ncc2cc(C(=O)Nc3cc(C(=O)NCc4cccc(Cl)c4)ccc3Cl)c(=O)[nH]c2n1
inactive: A549-ACTB-RAB5A 0 | A549-CANX-COX4 0 | A549-GM130-SQSTM1 0 | A549-TP53BP1-CLTA 0 | A549-TUBA1B-RELA 0 | HepG2-ACTB-RAB5A 0 | HepG2-CANX-COX4 0 | HepG2-GM130-SQSTM1 0 | HepG2-TP53BP1-CLTA 0 | HepG2-TUBA1B-RELA 0 | WPMY1-ACTB-RAB5A 0 | WPMY1-CANX-COX4 0 | WPMY1-GM130-SQSTM1 0 | WPMY1-TP53BP1-CLTA 0 | WPMY1-TUBA1B-RELA 0

C[C@@H](CO)CCC[C@@H](C)[C@H]1CC[C@H]2[C@@H]3CC=C4C[C@@H](O)CC[C@]4(C)[C@H]3CC[C@]12C [27-Hydroxycholesterol]
inactive: A549-ACTB-RAB5A 0 | A549-CANX-COX4 0 | A549-GM130-SQSTM1 0 | A549-TP53BP1-CLTA 0 | A549-TUBA1B-RELA 0 | HepG2-ACTB-RAB5A 0 | HepG2-CANX-COX4 0 | HepG2-GM130-SQSTM1 0 | HepG2-TP53BP1-CLTA 0 | HepG2-TUBA1B-RELA 0 | WPMY1-ACTB-RAB5A 0 | WPMY1-CANX-COX4 0 | WPMY1-GM130-SQSTM1 0 | WPMY1-TP53BP1-CLTA 0 | WPMY1-TUBA1B-RELA 0

OCCN1C[C@H](O)[C@@H](O)[C@H](O)[C@H]1CO [Miglitol]
inactive: A549-ACTB-RAB5A 0 | A549-CANX-COX4 0 | A549-GM130-SQSTM1 0 | A549-TP53BP1-CLTA 0 | A549-TUBA1B-RELA 0 | HepG2-ACTB-RAB5A 0 | HepG2-CANX-COX4 0 | HepG2-GM130-SQSTM1 0 | HepG2-TP53BP1-CLTA 0 | HepG2-TUBA1B-RELA 0 | WPMY1-ACTB-RAB5A 0 | WPMY1-CANX-COX4 0 | WPMY1-GM130-SQSTM1 0 | WPMY1-TP53BP1-CLTA 0 | WPMY1-TUBA1B-RELA 0

CCCCCN(C)CCC(O)(P(=O)(O)O)P(=O)(O)O [ibandronate]
inactive: A549-ACTB-RAB5A 0 | A549-CANX-COX4 0 | A549-GM130-SQSTM1 0 | A549-TP53BP1-CLTA 0 | A549-TUBA1B-RELA 0 | HepG2-ACTB-RAB5A 0 | HepG2-CANX-COX4 0 | HepG2-GM130-SQSTM1 0 | HepG2-TP53BP1-CLTA 0 | HepG2-TUBA1B-RELA 0 | WPMY1-ACTB-RAB5A 0 | WPMY1-CANX-COX4 0 | WPMY1-GM130-SQSTM1 0 | WPMY1-TP53BP1-CLTA 0 | WPMY1-TUBA1B-RELA 0

COC(=O)c1ccc(N2CCN(C)CC2)c(NC(=O)c2cccc(OC)c2)c1
inactive: A549-ACTB-RAB5A 0 | A549-CANX-COX4 0 | A549-GM130-SQSTM1 0 | A549-TP53BP1-CLTA 0 | A549-TUBA1B-RELA 0 | HepG2-ACTB-RAB5A 0 | HepG2-CANX-COX4 0 | HepG2-GM130-SQSTM1 0 | HepG2-TP53BP1-CLTA 0 | HepG2-TUBA1B-RELA 0 | WPMY1-ACTB-RAB5A 0 | WPMY1-CANX-COX4 0 | WPMY1-GM130-SQSTM1 0 | WPMY1-TP53BP1-CLTA 0 | WPMY1-TUBA1B-RELA 0

C=CCc1ccccc1OC[C@@H](O)CNC(C)C [Alprenolol hydrochloride]
inactive: A549-ACTB-RAB5A 0 | A549-CANX-COX4 0 | A549-GM130-SQSTM1 0 | A549-TP53BP1-CLTA 0 | A549-TUBA1B-RELA 0 | HepG2-ACTB-RAB5A 0 | HepG2-CANX-COX4 0 | HepG2-GM130-SQSTM1 0 | HepG2-TP53BP1-CLTA 0 | HepG2-TUBA1B-RELA 0 | WPMY1-ACTB-RAB5A 0 | WPMY1-CANX-COX4 0 | WPMY1-GM130-SQSTM1 0 | WPMY1-TP53BP1-CLTA 0 | WPMY1-TUBA1B-RELA 0

Nc1nnc(-c2cccc(Cl)c2Cl)c(N)n1 [lamotrigine]
inactive: A549-ACTB-RAB5A 0 | A549-CANX-COX4 0 | A549-GM130-SQSTM1 0 | A549-TP53BP1-CLTA 0 | A549-TUBA1B-RELA 0 | HepG2-ACTB-RAB5A 0 | HepG2-CANX-COX4 0 | HepG2-GM130-SQSTM1 0 | HepG2-TP53BP1-CLTA 0 | HepG2-TUBA1B-RELA 0 | WPMY1-ACTB-RAB5A 0 | WPMY1-CANX-COX4 0 | WPMY1-GM130-SQSTM1 0 | WPMY1-TP53BP1-CLTA 0 | WPMY1-TUBA1B-RELA 0
